# Screens as filed in PubChem BioAssay.
# Most compounds without a hit are left out; they make up all but 4.6% or so of the library.
# TRHR PAM = allosteric enhancers of human TRH receptor; P34981; TRHR cells, fluo-8 calcium fluorescence, EC20 TRH enhancement; enhancement, % at 2 µM; 360,000 tested, 0.66% active; AID 493056; in the data active means enhancement above about 30%; further: 0% is about no effect
# Target sequence (P34981 whole entry, looked up): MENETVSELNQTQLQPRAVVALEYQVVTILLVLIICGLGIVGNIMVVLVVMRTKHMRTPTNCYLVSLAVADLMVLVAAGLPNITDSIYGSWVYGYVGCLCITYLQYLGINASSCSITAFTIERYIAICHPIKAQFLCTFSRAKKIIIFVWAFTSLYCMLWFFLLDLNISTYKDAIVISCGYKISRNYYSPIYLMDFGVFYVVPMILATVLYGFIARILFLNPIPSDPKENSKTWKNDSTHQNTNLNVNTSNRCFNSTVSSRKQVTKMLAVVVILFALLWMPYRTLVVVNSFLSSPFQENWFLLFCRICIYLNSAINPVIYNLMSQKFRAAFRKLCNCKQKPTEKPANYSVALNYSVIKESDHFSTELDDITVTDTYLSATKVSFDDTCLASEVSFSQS
#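 Enhancer read-out: after compound pinning and an initial kinetic agonist-mode read, an EC20 of TRH (10 nM final) was injected and fluo-8 calcium signal (Ex 480/Em 530) followed at 1 s/cycle for 100 cycles in TRHR-expressing cells.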
# TRHR agonist = activates the human TRH receptor. activation, % at 2 µM. TRHR cells, calcium flux fluo-8, FDSS agonist mode. 360,000 tested, 0.18% active. P34981; further: 0% is about no effect
#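 TRHR-expressing cells, plated overnight in medium with 10% serum, were loaded with fluo-8 calcium dye at room temperature. After a 10 s baseline, library compound was pin-added and calcium release was recorded kinetically (ex 480/em 530) as agonist response.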
# D1 ag = activates the human D1 dopamine receptor; P21728; HEK293 T-REx D1 cells, calcium flux, agonist mode; activation, % at 2 µM; 360,000 tested, 1% active; further: 0% is about no effect
#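 Inducible HEK293 T-REx D1 cells, force-coupled to calcium signalling, were plated at 4000 cells/well with tetracycline and held overnight at 30 C. After no-wash calcium dye loading, compound-evoked calcium rise over 180 s flagged agonists.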
# D1 antagonist = blocks dopamine activation of the human D1 receptor. AID 504652. activity change, negative = inhibition, % at 10 µM. P21728. HEK293 TREx D1 cells, calcium flux, dopamine EC80; stronger effect = lower value. 360,000 tested, 3.2% active; in the data active means activity change below about -30%; further: on the % scale 0 is the no-effect control and ±100 the full control effect
#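 Cells carrying a force-coupled, tetracycline-inducible human D1 receptor report calcium flux. Each well gets a 10 s baseline, compound with 180 s monitoring, then an EC80 dopamine stimulus with a second 180 s kinetic read.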
# D1 potentiator = potentiators of human D1 dopamine receptor; 360,000 tested, 0.036% active; HEK293 TREx D1 cells, calcium flux, dopamine EC20 potentiation; P21728; potentiation, % at 10 µM; in the data active means potentiation above about 30%; further: 0% is about no effect
# * = called active by the depositor; · = no result given. Unless noted, no stated cut-off is given here; in the data, active means activation above about 30%; inactive means the rest.
SMILES,TRHR PAM,TRHR agonist,D1 ag,D1 antagonist,D1 potentiator
COc1ccc(OC)c(N=Cc2c(O)[nH]c(=O)[nH]c2=O)c1,6.4,-0.3,0.0,-0.9,-9.1
COc1ccc(CC(C)NCCC(c2ccccc2)c2ccccc2)cc1 (centres undefined),8.1,0.6,43.3*,-2.9,-2.0
COc1ccc(Cl)cc1N=Cc1c(O)n(C)c(=O)n(C)c1=O,15.1,0.5,1.3,3.0,-8.3
O=C(c1ccc(N2CC3CC(C2)c2cccc(=O)n2C3)c([N+](=O)[O-])c1)N1CCCC1 (centres undefined),6.1,0.6,3.5,-35.2*,-2.5
Cc1nonc1OCCNCCNc1ccc([N+](=O)[O-])c2cccnc12,-11.9,0.4,5.8,-35.0*,0.1
COc1cc(/C=C2\C(=O)NC(=O)N(c3ccccc3)C2=O)c([N+](=O)[O-])cc1OC,-10.1,0.5,1.1,-56.3*,-3.6
CN1CCN(c2ccc([N+](=O)[O-])c(NCc3ccco3)c2)CC1,4.1,-0.1,0.2,-31.2*,-5.7
COc1ccc2c(c1O)-c1c(OC)c(OC)cc3c1[C@H](C2)N(C)CC3,2.3,0.2,-0.3,-62.7*,-6.3
COC(=O)C1C=C2c3cccc4[nH]cc(c34)CC2N(C)C1 (centres undefined),-2.5,1.1,8.9,-1.0,-8.2
CN1C(=O)/C(=C/c2ccc(N3CCCCCC3)o2)C(=O)NC1=S,2.5,24.8,20.6,-6.5,1.1
O=c1c2ccccc2nc(/C=C/c2ccccc2F)n1-c1ccccc1O,0.0,2.7,11.2,8.6,-4.1
O=C(/C=C/c1c[nH]c2ccccc12)c1c(O)n(CCc2ccccc2)c(=O)[nH]c1=O,46.6*,39.8*,383.1*,51.2,39.0*
COc1ccc(-c2nn3c(=O)cc(CN4CCN(C(=O)COc5ccc(F)cc5)CC4)nc3s2)cc1,-5.9,-0.1,0.4,-24.5,-0.6
FC(F)(F)c1ccc2c(c1)nnn2C1CCN(Cc2nnnn2Cc2ccccc2)CC1,-0.2,1.3,2.8,-42.3*,-5.7
Cc1cc(-c2ccccc2)cc(-c2ccccc2)[n+]1CCc1ccccc1,-0.3,-0.4,-1.6,-42.5*,-12.3
Cc1ccccc1-c1nn2c(=O)cc(CN3CCN(C(=O)COc4ccccc4Cl)CC3)nc2s1,11.4,-0.3,-1.8,-34.8*,-2.9
Cn1c(=O)n(C)c2cc(CNCCc3ccc(F)cc3)ccc21,-3.8,0.8,7.6,2.2,-1.1
COCCCNC(=O)Cn1cc(/C=C2\C(=O)NC(=O)N(c3ccccc3F)C2=O)c2ccccc21,0.2,-0.3,32.1*,-19.5,-5.1
COc1cccc(NC(=O)c2cccn(Cc3ccccc3C)c2=O)c1,-0.8,0.7,9.1,-11.4,-4.9
O=C(Cc1ccc([N+](=O)[O-])cc1)N1CCN(Cc2ccc3c(c2)OCO3)CC1,2.3,0.0,3.0,-35.8*,0.8
Cc1ccc2c(c1)C1CN(C)CCC1N2C(=O)Nc1cccc(C(F)(F)F)c1 (centres undefined),8.6,2.1,23.1,·,-3.9
Cc1ccc2c(c1)C1CN(C)CCC1N2C(=O)CCCN1C(=O)c2cccc3cccc(c23)C1=O (centres undefined),6.1,0.1,1.2,-49.3*,-16.3
CCN1C(=O)C(=Cc2ccc(N3CCOCC3)o2)C(=O)N(CC)C1=S,2.3,25.8,65.9*,-0.7,-1.7
Cc1ccc2c(c1)[C@@H]1CN(C)CC[C@@H]1N2C(=O)Nc1cccc(C(F)(F)F)c1,3.1,2.5,19.7,-51.6*,-27.1
C=CCN1CCc2cccc3c2[C@H]1Cc1ccc(O)c(O)c1-3,3.6,0.2,31.8*,-89.7*,4.5
SMILES,TRHR PAM,TRHR agonist,D1 ag,D1 antagonist,D1 potentiator
O=CC(Cl)P(=O)(N1CCOCC1)N1CCOCC1 (centres undefined),-0.5,0.1,0.7,-36.1*,-5.7
COc1ccc(OCC(=O)N2CCN(Cc3cc(=O)n4nc(-c5ccccc5C)sc4n3)CC2)cc1,3.9,-0.8,-0.5,-3.6,-2.7
COCCNC(=O)Cn1cc(/C=C2\C(=O)NC(=O)N(c3ccccc3F)C2=O)c2ccccc21,-2.0,1.3,1.7,4.4,-3.9
COc1ccc(C2NCc3ccc4c(c3-n3cccc32)OCO4)cc1O (centres undefined),2.0,4.6,54.6*,-36.3*,-2.9
Cc1sc2ccccc2c1CC1=NCCN1,2.0,1.3,4.5,-47.4*,-9.3
CCNCCNc1ccc([N+](=O)[O-])c2cccnc12,0.9,-0.3,1.9,-5.0,-6.2
COc1ccc(-n2c(O)c(/C(C)=N/Nc3ccccc3)c(=O)[nH]c2=O)cc1,-20.1,-0.4,0.8,-0.8,0.7
COCc1cc(OC(=O)N(C)C)nc2c1c(C)nn2C,-3.3,0.3,0.4,-1.7,0.1
[O-][n+]1onc2c1CCC1N(O)CCC21O (centres undefined),-3.5,0.4,0.5,-30.0*,-0.5
NCCc1c[nH]c2ccccc12,1.3,0.2,-0.5,2.6,-0.2
Cc1cccc(CN2CC=C(c3noc(CCC(=O)Nc4ccc(C)c(F)c4)n3)CC2)c1,-2.2,0.1,10.9,-13.0,-2.0
CC(C)CNc1c2c(nc3ccccc13)CCC2,6.0,0.7,9.0,-11.8,-4.2
O=C1CN=C(c2ccccc2Cl)c2cc(Cl)ccc2N1Cc1cccc(Cl)c1,1.8,0.4,7.1,-23.8,-4.9
Cc1ccc(Cn2cccc(C(=O)Nc3ccc4c(c3)OCCO4)c2=O)cc1,4.5,0.0,-0.3,·,-4.2
Cc1ccccc1-n1c(/C=C/c2ccc(N(C)C)cc2)nc2ccccc2c1=O,17.9,92.8*,196.7*,10.2,60.2*
N#Cc1cc2c(nc1SCC(=O)Nc1ccc(C(F)(F)F)cc1)C1CCN2CC1,15.7,-0.7,3.1,17.0,-3.9
O=C(/C=C/c1ccccc1)c1c(O)n(CCc2ccccc2)c(=O)[nH]c1=O,-3.1,-1.3,1.0,10.2,-5.1
CCC(CO)NC(=O)C1C=C2c3cccc4[nH]cc(c34)CC2N(C)C1 (centres undefined),-3.0,0.4,24.5,-86.4*,-13.6
Cc1cc(C)cc(OCC(=O)Nc2ccc(Cl)cc2C(=O)c2ccccc2)c1,-6.1,-0.9,1.0,-9.2,-1.0
COc1ccc(CC(=O)Nc2ccc3c(C(F)(F)F)cc(=O)oc3c2)cc1OC,-4.9,-1.2,-0.7,13.4,-7.5
Cc1cccc(-c2nc(CN3C(=O)CN=C(c4ccccc4)c4ccccc43)c(C)o2)c1,-13.0,-0.6,2.1,0.0,-1.4
Cc1ccc2c(c1)C1CN(C)CCC1N2C(=O)Nc1cccc(Cl)c1 (centres undefined),-3.3,3.0,25.9,-95.5*,-13.2
Cc1cc(OC(=O)N(C)C)nc2c1c(C)nn2C,40.3*,-0.3,2.8,-10.1,-0.6
